From PubChem BioAssay (NCATS)
Results filed as inconclusive are left out. Active and inactive are the calls of the source. The call rests on the fitted dose curve; in most records, active means well fitted curve in the direction sought with a large enough effect; inconclusive means small, poorly fitted or top-dose-only effect, or another doubt; inactive means no such curve, though single readings can be large; an effect the other way counts as inactive or inconclusive.

Key:
[1] = A2780 Cisplatin Sensitive Ovarian Cancer Cell Toxicity qHTS against the NCATS CANVASS Library (AID 1347353); conditions: A2780 ovarian cancer viability, ATPLite luminescence, 72 h; at 46.1 µM (top of the series); further: nearly all actives have a fitted effect of over 60% in size
How it was run: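 Seventy-two-hour exposure of cisplatin-sensitive A2780 ovarian cells to an 11-concentration qHTS series; cytotoxicity is inferred from loss of ATPLite luminescence. Bortezomib titration served as positive control.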

[2] = UWB1.289-WTBRCA1 Cancer Cell Toxicity qHTS against the NCATS CANVASS Library (AID 1347354); conditions: UWB1.289-WTBRCA1 viability, CellTiter-Glo luminescence, 72 h; at 38.3 µM (top of the series)
How it was run: (§1)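 qHTS cytotoxicity: compounds tested in 11 concentrations on 1000 seeded cells per well over 72 h; bortezomib served as control; signal from CellTiter-Glo luminescence.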

[3] = HEK-293 Cancer Cell Toxicity qHTS against the NCATS CANVASS Library (AID 1347355); conditions: HEK-293 viability, CellTiter-Glo luminescence, 72 h; at 46.1 µM (top of the series); further: nearly all actives have a fitted effect of over 65% in size
How it was run: as §1

[4] = HPAF-II 24hr Apoptosis Induction qHTS against the NCATS CANVASS Library (AID 1347356); conditions: HPAF-II caspase-3/7 Caspase-Glo luminescence; series mostly up to 46.1 µM
How it was run: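 Apoptosis induction in HPAF-II pancreatic cancer cells is measured as caspase-3/7 luminescence after a 24-hour exposure to compounds.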

[5] = HEK293 18hr Apoptosis Induction qHTS against the NCATS CANVASS Library (AID 1347357); conditions: HEK293 caspase-3/7 Caspase-Glo luminescence; series mostly up to 46.1 µM
How it was run: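 Caspase-3/7 luminescence (DEVD substrate, Caspase-Glo) after 18 h compound exposure of HEK293 cells, 500 cells/well; 11-point series; doxorubicin titration as control.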

[6] = HPAF-II 12hr Apoptosis Induction qHTS against the NCATS CANVASS Library (AID 1347358); conditions: HPAF-II caspase-3/7 Caspase-Glo luminescence; series mostly up to 46.1 µM
How it was run: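 Apoptosis in HPAF-II pancreatic cancer cells is scored as caspase 3/7 luminescence following a 12-hour exposure to an 11-point compound series.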

[7] = HEK293 24hr Apoptosis Induction qHTS against the NCATS CANVASS Library (AID 1347359); conditions: HEK293 caspase-3/7 activation, Caspase-Glo luminescence; series mostly up to 46.1 µM
How it was run: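 HEK293 cells (500/well, DMEM + 10% FBS) were exposed to compounds in an 11-point series for 24 hours at 37 degrees C, then caspase-3/7 activity was read by Caspase-Glo DEVD luciferase luminescence after 15 min.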

[8] = HPAF-II 18hr Apoptosis Induction qHTS against the NCATS CANVASS Library (AID 1347360); conditions: HPAF-II caspase-3/7 luminescence; series mostly up to 46.1 µM
How it was run: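 Caspase-Glo 3/7 luminescence (DEVD substrate) after 15 min RT; HPAF-II, 500 cells/well, 18 h compound exposure at 37 degrees C, qHTS series; doxorubicin control 0.1nM - 4uM.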

[9] = HEK293 12hr Apoptosis Induction qHTS against the NCATS CANVASS Library (AID 1347361); conditions: HEK293 caspase-3/7 Caspase-Glo luminescence; series mostly up to 46.1 µM
How it was run: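 500 HEK293 cells/well; cpds pin-transferred, 11-pt conc series; 12 h, 37 degrees C/5% CO2; Caspase-Glo 3/7 added, 15 min RT dark; luminescence.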

[10] = tested on: NAD(P)H diaphorase (Clostridium kluyveri); assay: Diaphorse counterscreen qHTS: Assay Interference Panel against the NCATS CANVASS Library (AID 1347362); conditions: Diaphorase enzyme, resazurin to resorufin fluorescence; series mostly up to 57.5 µM
How it was run: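 Clostridium kluyveri diaphorase in PBS with 0.01% Tween-20 was preincubated 15 min at room temperature in the dark with compounds (11-point series). Resorufin fluorescence (ex 525/20, em 598/25) was read 5 min after adding resazurin/NADH.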

[11] = target: Luciferin 4-monooxygenase (Photinus pyralis) (UniProt P08659); assay: Firefly luciferase counterscreen qHTS: Assay Interference Panel against the NCATS CANVASS Library (AID 1347363); conditions: purified firefly luciferase, luminescence inhibition, 5 min; series mostly up to 57.5 µM
How it was run: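 Purified P. pyralis luciferase was added to compounds (11-point series) preincubated 15 min at room temperature with substrate containing 0.013 mM D-luciferin and 0.013 mM ATP; luminescence was read after 5 min.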

[12] = KB-8-5-11 Cancer Cell Toxicity qHTS against the NCATS CANVASS Library (AID 1347364); conditions: KB-8-5-11 MDR cells viability, CellTiter-Glo, 72 h; at 46.1 µM (top of the series); further: nearly all actives have a fitted effect of over 75% in size
How it was run: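 Natural products were titrated in 11 points onto KB-8-5-11 cells, 500 per well, and cytotoxicity was scored from CellTiter-Glo luminescence after 72 hr culture.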

[13] = SDT Cancer Cell Toxicity qHTS against the NCATS CANVASS Library (AID 1347365); conditions: SDT dog glioma viability, ATP luminescence, 72 h; at 46.1 µM (top of the series); further: nearly all actives have a fitted effect of over 60% in size
How it was run: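 Dispense 500 SDT cells per well; pin-transfer compounds; incubate 72 hr at 37C, 5% CO2, 95% RH; add CellTiterGlo and read luminescence.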

[14] = KB-3-1 Cancer Cell Toxicity qHTS against the NCATS CANVASS Library (AID 1347366); conditions: KB-3-1 viability, CellTiter-Glo luminescence, 72 h; series mostly up to 46.1 µM; further: nearly all actives have a fitted effect of over 75% in size
How it was run: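 500 KB-3-1 cells/well; compounds pin-transferred, 11-pnt series; 72 hr, 37C/5% CO2; CellTiter-Glo, 10 min RT; luminescence read-out.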

[15] = qHTS for ATAD5 Agonist screened against the NCATS CANVASS Library (AID 1347367); conditions: HEK293T ATAD5-luciferase reporter, luminescence, 16 h; series mostly up to 46.1 µM
How it was run: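 Luminescence read-out: ATAD5-driven luciferase in stably transfected HEK 293T cells, which rises post-transcriptionally with DNA damage. Cells were exposed 16hr at 37C to test compound; a CellTiter-Fluor fluorescence read (1hr) measured viability first.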

[16] = G06 Cancer Cell Toxicity qHTS against the NCATS CANVASS Library (AID 1347368); conditions: G06 dog glioma cells, viability ATP luminescence, 72 h; at 46.1 µM (top of the series); further: nearly all actives have a fitted effect of over 60% in size
How it was run: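 Cytotoxicity toward canine glioma G06 cells is scored from cellular ATP via luminescence after 72 hr compound exposure at 500 cells/well.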

[17] = MCF7 Cancer Cell Toxicity qHTS against the NCATS CANVASS Library (AID 1347369); conditions: MCF7 viability, ATP luminescence (CellTiter-Glo), 72 h; series mostly up to 46 µM
How it was run: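 Luminescent ATP signal (CellTiterGlo) served as the cytotoxicity read-out after MCF7 breast cancer cells had been incubated 72 hr at 37C with natural products in an 11-point titration.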

[18] = qHTS for ATAD5 Antagonist screened against the NCATS CANVASS Library (AID 1347370); conditions: HEK293T-ATAD5-luc, 5-FUrd stimulated, luminescence, 16 h; series mostly up to 46.1 µM;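 further: HEK293T cells carrying an ATAD5 luciferase reporter co-treated with 10 µM 5-fluorouridine; nearly all actives have a fitted effect of over 65% in size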
How it was run: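 HEK293T cells with a stably integrated ATAD5-controlled luciferase reporter were exposed to compounds (11-pt) alongside 10 uM 5-fluorouridine as ATAD5 stabilizer for 16hr at 37C. Viability was read by CellTiter-Fluor fluorescence, then ATAD5 by luminescence.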

[19] = J3T Cancer Cell Toxicity qHTS against the NCATS CANVASS Library (AID 1347371); conditions: J3T dog glioma viability, ATP luminescence, 72 h; at 46.1 µM (top of the series)
How it was run: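 Viability of the J3T glioma line from dog is scored by ATP luminescence after a 72 hr incubation with natural products.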

[20] = target: Nuclear receptor subfamily 1 group I member 3 (Homo sapiens) (UniProt Q14994); assay: qHTS for Constitutive Androstane Receptor (CAR) Antagonist screened against the NCATS CANVASS Library (AID 1347372); conditions: HepG2-hCAR-CYP2B6 luciferase, CITCO-stimulated antagonist mode; series mostly up to 46.1 µM;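 further: cells stimulated with 50 nM CITCO agonist so inhibition reflects antagonism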
How it was run: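 HepG2 cells stably carrying hCAR and a CYP2B6-2.2kb luciferase reporter were exposed to compounds plus 50 nM CITCO for 24hr at 37C. CAR activity was read by ONE-Glo luminescence, with viability measured first by CellTiter-Fluor.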

Measured: outcome

Sequence of Luciferin 4-monooxygenase (Photinus pyralis) (P08659 whole entry, looked up): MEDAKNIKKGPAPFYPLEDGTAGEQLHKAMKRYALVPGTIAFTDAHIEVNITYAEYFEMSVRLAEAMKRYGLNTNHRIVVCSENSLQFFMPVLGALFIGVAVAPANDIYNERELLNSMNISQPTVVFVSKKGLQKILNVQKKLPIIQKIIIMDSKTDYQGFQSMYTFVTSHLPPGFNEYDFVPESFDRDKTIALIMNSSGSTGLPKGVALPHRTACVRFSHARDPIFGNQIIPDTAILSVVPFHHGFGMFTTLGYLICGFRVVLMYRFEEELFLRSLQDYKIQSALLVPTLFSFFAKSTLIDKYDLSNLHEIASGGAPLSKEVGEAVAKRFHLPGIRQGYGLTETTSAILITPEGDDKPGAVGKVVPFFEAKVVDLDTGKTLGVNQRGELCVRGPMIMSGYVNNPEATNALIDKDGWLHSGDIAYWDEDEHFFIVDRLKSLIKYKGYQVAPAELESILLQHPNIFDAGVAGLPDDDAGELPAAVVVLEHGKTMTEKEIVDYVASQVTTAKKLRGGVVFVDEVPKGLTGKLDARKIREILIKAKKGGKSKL
Sequence of Nuclear receptor subfamily 1 group I member 3 (Homo sapiens) (Q14994 whole entry, looked up): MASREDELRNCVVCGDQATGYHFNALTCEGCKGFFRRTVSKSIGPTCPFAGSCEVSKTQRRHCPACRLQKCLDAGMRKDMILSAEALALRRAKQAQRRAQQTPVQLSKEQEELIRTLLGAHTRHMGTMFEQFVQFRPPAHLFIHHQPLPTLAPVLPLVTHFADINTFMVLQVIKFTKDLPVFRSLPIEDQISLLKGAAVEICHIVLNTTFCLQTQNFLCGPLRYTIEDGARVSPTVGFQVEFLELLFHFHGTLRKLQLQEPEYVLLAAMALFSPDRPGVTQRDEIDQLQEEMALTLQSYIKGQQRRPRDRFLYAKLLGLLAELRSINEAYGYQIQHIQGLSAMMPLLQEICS

NCC(O)c1ccc(O)cc1 (stereo not given)
inactive: all assays above
